The sample as a whole holds a higher share of hits than the screen did.
p53ts 32C tox: kills p53ts cells at the permissive temperature; 130,000 compounds, 0.93% hits; Potency, µM (top dose mostly 46.1 µM), for the others: top-dose activity change, negative = cytotoxicity, hits mostly cytotoxic; H1299-p53A138V at 32C, ATP luminescence viability, 24 h;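 also: potency is read from the fitted curve at half-maximal effect; 0% = DMSO and -100% = full killing by reference compound; nearly all actives have a fitted effect of over 55% in size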
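Cells: H1299 p53ts (A138V), 600/well, pre-incubated 16–30 h at 37C. Cpd up to 46 uM, 24 h, 32C. Readout: ATPlite luminescence, 20 min RT. Normalization: DMSO vs tamoxifen 100 uM. AC50 by Hill equation.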
p53ts 39C tox: cytotoxicity in p53ts cells at nonpermissive temperature. H1299-p53A138V viability at 39C, ATP luminescence, 24 h. Potency, µM (doses to about 46.1 µM), inactives show at the highest dose activity change, negative = cell killing, most hits filed as cytotoxic. 130,000 compounds, 1.5% hits; also: potency is read from the fitted curve at half-maximal effect; % is scaled to controls: 0 for no effect and ±100 for the full control effect; nearly all actives have a fitted effect of over 55% in size
IMPase inh: IMPase inhibition in cells; P97697; CHO-M1 cells, IP1 accumulation, HTRF TR-FRET ratio; inhibition (IP1 accumulation), % at 46.1 µM; 120,000 tested, under 10 active; active = well fitted curve in the direction sought with a large enough effect in the signal ratio, not every such curve was filed as active; inconclusive = small, poorly fitted or top-dose-only effect, or a change in a side signal; inactive = no such curve, though single readings can be large or run the other way; the % refers to the signal ratio;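 also: cells stimulated with carbachol in lithium chloride buffer; plate controls were DMSO basal wells for no effect and reference inhibitor wells for full effect; higher means more IMPase inhibition seen as more IP1 and lower FRET ratio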
Target sequence (P97697 whole entry, looked up): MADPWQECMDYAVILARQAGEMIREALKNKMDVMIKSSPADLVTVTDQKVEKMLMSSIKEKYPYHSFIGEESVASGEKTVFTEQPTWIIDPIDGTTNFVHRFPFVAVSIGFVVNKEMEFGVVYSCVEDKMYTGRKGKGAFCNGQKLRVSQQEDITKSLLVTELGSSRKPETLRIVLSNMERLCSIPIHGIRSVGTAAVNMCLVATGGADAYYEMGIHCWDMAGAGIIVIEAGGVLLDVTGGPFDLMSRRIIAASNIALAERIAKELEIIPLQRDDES
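Seeded CHO-M1 cells were dosed with compound at up to 46 uM, stimulated with carbachol for 30 min, then lysed in IP-One detection reagents. Higher IP1 lowers the TR-FRET signal.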
Peg3 imprint: induces erasure of genomic imprints in mouse ES cells | mouse ES Peg3-LacZ reporter, beta-gal luminescence, 40 h | 110,000 compounds, 0.02% hits | Potency, µM (highest dose often 60.7 µM), without a hit: at the highest dose activity change, positive = activation, hits mostly activators; also: potency is read from the fitted curve at half-maximal effect
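Imprint erasure is scored as LacZ activity from the silenced maternal Peg3 allele in feeder-free female ES cells cultured 40 h with LIF. Luminescence is normalized to in-plate negative controls and fitted to the Hill equation.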
FLuc inh: blocks Photinus pyralis firefly luciferase activity | Potency, µM (series often up to 57.1 µM), for inactives: top-dose activity change, negative = inhibition, most hits filed as inhibitors | AID 411 | P08659 | 72,000 compounds, 2.2% hits | purified firefly luciferase, luminescence, 8 min; also: potency is read from the fitted curve at half-maximal effect; % is scaled to controls: 0 for no effect and ±100 for the full control effect; nearly all actives have a fitted effect of over 40% in size
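Substrate buffer containing 10 uM ATP (pH 7.2 imidazole, Mg2+, KCl, detergent, BSA) is dispensed, compound pinned in, then luciferase/luciferin detector mix added. After 8 min at ambient temperature, light output is measured.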
IkB sig inh: inhibitors of IkB signaling in ABC-DLBCL cells | AID 445 | ABC-DLBCL IkBa-CBG/CBR dual luciferase ratio, 4 h; response scale: scaled: untreated 0%, proteasome inhibitor 100% | Potency, µM (doses to about 57.1 µM), for the others: at the top dose IkBa stabilization activation | 110,000 compounds, 0.04% hits; active = well fitted curve in the direction sought with a large enough effect in the signal ratio, not every such curve was filed as active; inconclusive = small, poorly fitted or top-dose-only effect, or a change in a side signal; the % refers to the signal ratio;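 also: potency is read from the fitted curve at half-maximal effect; the direction sought is a rising ratio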
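In this assay, an IκBα–CBG68 fusion accumulates when IKK-driven degradation is blocked; native CBR normalizes for cell number. OCI-Ly3 cells were treated 4 h with compound and doxycycline, then green and red light read after Chroma-Glo addition.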
* marks the source's active call; other numbers are inactive results; ? = inconclusive; / = no result given; ! = a repeat was not active; [ ] = remark or other dose. Unless noted, calls follow the shape of the dose curve; as a rule, active = well fitted curve in the direction sought with a large enough effect; inconclusive = small, poorly fitted or top-dose-only effect, or another doubt; inactive = no such curve, though single readings can be large; an effect the other way counts as inactive or inconclusive.

SMILES	p53ts 32C tox	p53ts 39C tox	IMPase inh	Peg3 imprint	FLuc inh	IkB sig inh
CNCC[C@@H](Oc1ccccc1C)c1ccccc1	-1.2%	-24.0%	10.7	-26.0%	-0.1%	0.7%
COc1ccc(-n2cnc3cc(C(=O)NC4CCCCCC4)ccc32)cc1	30.0%	0.8%	/	-3.0%[10.9 µM]	/	-4.5%
OC(CNCc1ccco1)Cn1c2ccccc2c2ccccc21 (stereo unspecified)	?	12.6µM*	0.8	-15.8%	2.5%	?
OCc1nc2ccccc2n1CCCOc1ccccc1	?	?	-3.1	/	/	/
CCCCOc1ccccc1C1CC(=O)Nc2cc(C)c(C)cc21 (stereo unspecified)	-16.1%	10µM*	/	-13.9%[10.9 µM]	/	-0.3%
CN1CCN(CCCN2c3ccccc3Sc3ccccc32)CC1	/	/	/	-8.7%	/	/
Clc1ccc(-c2nnc(NC3=NCCCCC3)o2)cc1	12.6µM*	12.6µM*	-6.3	-80.4%	2.51µM*	?
Cc1ccc(SC/C(O)=C(\C#N)c2nc3ccccc3s2)cc1	?	4.4%	-2.7	-28.5%	-2.3%	?
OC[C@H]1O[C@@H](n2cnc3c(NCc4ccco4)ncnc32)[C@H](O)[C@@H]1O	15.8µM*	?	-0.5	-7.4%	/	/
Cc1cc(C(=O)COC(=O)c2n[nH]c3ccccc23)c(C)n1C	2.51µM*	3.16µM*	-3.3	-64.4%	12.6µM*	?
C=C[C@@]1(C)CC(=O)[C@@]2(O)[C@@]3(C)[C@H](O)CCC(C)(C)[C@@H]3[C@H](O)[C@H](OC(C)=O)[C@]2(C)O1	-13.0%	-11.5%	1.3	/	-0.6%	2.4%
CCOc1ccc(NC(=O)Cn2c(=O)n(Cc3ccc(C(=O)NCc4ccc5c(c4)OCO5)cc3)c(=O)c3ccccc32)cc1	1.7%	5.6%	/	-17.5%[10.9 µM]	/	1.1%
CSc1n[nH]c(NCc2ccc(C)cc2)n1	11.2µM*	14.1µM*	19.6	/	/	/
O=C(CC(SCCO)c1ccc(F)cc1)c1ccco1 (stereo unspecified)	-4.6%	-9.7%	7.5	-30.6%	-3.2%	?
CSC(=[SH+])N=N/C(=C1/C=CC=CN1)c1ccccn1.[Cu][Br]	/	/	/	-64.9%[10.9 µM]	/	/
CCN1C(C)=C(C(=O)OC)C(c2ccccc2)N2C(=O)[C@@]3(C(=O)OC)O[C@@]12C1C(=O)N(c2ccccc2)C(=O)C13 (stereo partly specified)	1.0%[9.22 µM]	5.7%[9.22 µM]	/	/	/	/
CCCCOC(=O)c1ccc(NC(=O)c2cc(=O)c3ccccc3o2)cc1	3.7%	-27.8%	/	-9.7%[10.9 µM]	/	?
Cc1ccc2sc(-c3ccc(N)cc3)nc2c1	2.51µM*	3.16µM*	/	-49.0%[10.9 µM]	/	21.5%
CC(=Nc1ccc(O)cc1)c1sc2ccccc2c1O	?	?	0.5	-65.0%	7.94µM*	?
COc1ccc(-c2noc(N(C)CC(=O)Nc3cccc(C(F)(F)F)c3)n2)cc1	33.5%	-16.8%	19.8	-16.2%	25.1µM*	?
CCC1SC(=NC(=O)c2ccc(Cl)c(Cl)c2)NC1=O (stereo unspecified)	7.94µM*	7.94µM*	-6.2	-70.6%	?	?
CCn1c(CN2CCC(C)CC2)nc2cc(NC(=O)COc3ccc(Cl)c(C)c3)ccc21	-12.7%	7.0%	/	-16.4%[10.9 µM]	/	?
O=C(Nc1cccc(-c2nc3ncccc3o2)c1)c1cc2ccccc2o1	?	-29.4%	8.3	-15.8%	15.8µM*	?
CNCC[C@H](Oc1ccccc1C)c1ccccc1	-18.0%	12.6µM*	12.4	/	-0.8%	-6.2%
Cc1cccc(CNc2cc(-c3ccoc3)ncn2)c1	-15.2%	-20.6%	/	-22.9%	0.3%[2.29 µM]	0.0%[11.4 µM]
CCCC(c1nnnn1Cc1ccc(F)cc1)N1CCN(C2CCCCC2)CC1 (stereo unspecified)	?	20µM*	4.5	3.6%	-1.0%	0.5%
CCOC(=O)c1sc(NC(=O)c2sccc2C)cc1C	/	/	-0.3	/	/	/
O=C(NCc1ccccc1)c1ccc(Cc2nc3ccccc3[nH]2)cc1	-5.2%	-9.7%	/	/	/	/

Compound activity from PubChem BioAssay.
